Assays:
Assay in all cases: DAPPL (digital affinity profiling via proximity ligation, sequencing); 10 mM Tris-HCl pH 7.5, 50 mM NaCl, 1 mM DTT, 4% glycerol, room temperature, 30 min; GST-TFs on glutathione beads, 16-mer random dsDNA library, 0.1% formaldehyde crosslink after washing; high values mean tight binding
[1] = target: T1, FLI1 (Homo sapiens, UniProt Q01543 1-452); details: protein: recombinant; tags: N-terminal GST; dsDNA, one strand shown
T1 sequence: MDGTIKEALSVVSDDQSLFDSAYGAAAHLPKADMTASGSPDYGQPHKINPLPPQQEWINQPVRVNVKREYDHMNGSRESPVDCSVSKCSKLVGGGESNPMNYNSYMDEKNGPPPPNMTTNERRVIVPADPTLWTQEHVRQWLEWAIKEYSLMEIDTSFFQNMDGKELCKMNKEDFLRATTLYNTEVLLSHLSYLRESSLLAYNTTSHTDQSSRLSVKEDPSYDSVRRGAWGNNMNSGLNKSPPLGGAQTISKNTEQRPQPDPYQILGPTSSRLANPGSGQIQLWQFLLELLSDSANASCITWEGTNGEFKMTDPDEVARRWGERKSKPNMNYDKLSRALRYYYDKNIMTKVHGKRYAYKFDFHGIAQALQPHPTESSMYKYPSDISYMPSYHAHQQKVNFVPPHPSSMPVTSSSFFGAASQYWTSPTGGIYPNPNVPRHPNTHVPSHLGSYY
Method in brief: (§1)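 Human transcription factors carrying a GST fusion were produced in yeast, bound to glutathione beads, tagged with DNA barcodes and pooled together with a tag-only sample. Each pool was held with 200 nmole of a random double-stranded 16-mer DNA library in Tris/NaCl/DTT/glycerol buffer for 30 min at room temperature, then washed, crosslinked in 0.1% formaldehyde, proximity-ligated with BsaI/T4 ligase (1 h, 37 °C), PCR-amplified and sequenced on an Illumina NextSeq500. Binding signal is the read frequency of each hexamer for a given factor divided by its frequency in the tag-only sample.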

[2] = target: T2, ELK1 (Homo sapiens, UniProt P19419 1-428); details: protein: recombinant; tags: N-terminal GST; dsDNA, one strand shown
T2 sequence: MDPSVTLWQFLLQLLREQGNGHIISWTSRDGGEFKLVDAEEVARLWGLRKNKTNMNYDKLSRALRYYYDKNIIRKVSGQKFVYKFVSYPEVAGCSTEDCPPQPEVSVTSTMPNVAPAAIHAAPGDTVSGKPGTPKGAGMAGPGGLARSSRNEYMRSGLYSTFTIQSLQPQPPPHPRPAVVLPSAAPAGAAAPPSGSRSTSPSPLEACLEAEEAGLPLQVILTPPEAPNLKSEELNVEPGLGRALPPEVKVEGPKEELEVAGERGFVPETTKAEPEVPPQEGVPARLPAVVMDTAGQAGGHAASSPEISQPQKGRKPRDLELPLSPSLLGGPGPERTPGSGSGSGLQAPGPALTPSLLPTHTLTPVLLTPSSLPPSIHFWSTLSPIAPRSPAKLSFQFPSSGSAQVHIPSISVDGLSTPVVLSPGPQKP
Method in brief: as §1

[3] = target: T3, GABPA (Homo sapiens, UniProt Q06546 1-454); details: protein: recombinant; tags: N-terminal GST; dsDNA, one strand shown
T3 sequence: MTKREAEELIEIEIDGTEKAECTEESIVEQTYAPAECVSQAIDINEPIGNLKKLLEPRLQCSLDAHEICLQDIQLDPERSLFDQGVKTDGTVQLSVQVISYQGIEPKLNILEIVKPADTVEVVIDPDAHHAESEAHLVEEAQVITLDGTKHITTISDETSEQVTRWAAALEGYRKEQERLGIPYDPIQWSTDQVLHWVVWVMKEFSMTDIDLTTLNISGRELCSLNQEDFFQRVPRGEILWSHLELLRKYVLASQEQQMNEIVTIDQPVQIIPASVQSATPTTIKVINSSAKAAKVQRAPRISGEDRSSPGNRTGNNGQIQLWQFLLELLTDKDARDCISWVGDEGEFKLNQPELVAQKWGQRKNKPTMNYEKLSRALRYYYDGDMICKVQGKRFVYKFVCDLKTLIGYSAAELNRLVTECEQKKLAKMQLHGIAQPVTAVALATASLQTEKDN
Method in brief: as §1

[4] = target: T4, ERG (Homo sapiens, UniProt P11308 1-479); details: protein: recombinant; tags: N-terminal GST; dsDNA, one strand shown
T4 sequence: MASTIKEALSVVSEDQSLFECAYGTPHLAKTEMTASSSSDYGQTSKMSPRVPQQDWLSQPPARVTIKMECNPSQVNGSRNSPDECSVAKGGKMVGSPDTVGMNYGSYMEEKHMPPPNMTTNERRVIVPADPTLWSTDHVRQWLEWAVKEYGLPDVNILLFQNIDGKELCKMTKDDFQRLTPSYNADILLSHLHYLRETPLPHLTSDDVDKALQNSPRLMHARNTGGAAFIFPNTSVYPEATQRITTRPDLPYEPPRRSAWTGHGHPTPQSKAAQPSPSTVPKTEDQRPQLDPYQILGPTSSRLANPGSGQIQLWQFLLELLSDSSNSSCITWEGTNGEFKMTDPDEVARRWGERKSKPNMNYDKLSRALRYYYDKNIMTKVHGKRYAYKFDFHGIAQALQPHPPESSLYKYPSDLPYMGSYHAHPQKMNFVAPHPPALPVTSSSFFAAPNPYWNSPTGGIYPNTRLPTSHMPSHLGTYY
Method in brief: as §1

[5] = target: ELF1 (Homo sapiens, UniProt P32519 1-619); details: protein: recombinant; tags: N-terminal GST; dsDNA, one strand shown
Chain of ELF1 (P32519 whole entry): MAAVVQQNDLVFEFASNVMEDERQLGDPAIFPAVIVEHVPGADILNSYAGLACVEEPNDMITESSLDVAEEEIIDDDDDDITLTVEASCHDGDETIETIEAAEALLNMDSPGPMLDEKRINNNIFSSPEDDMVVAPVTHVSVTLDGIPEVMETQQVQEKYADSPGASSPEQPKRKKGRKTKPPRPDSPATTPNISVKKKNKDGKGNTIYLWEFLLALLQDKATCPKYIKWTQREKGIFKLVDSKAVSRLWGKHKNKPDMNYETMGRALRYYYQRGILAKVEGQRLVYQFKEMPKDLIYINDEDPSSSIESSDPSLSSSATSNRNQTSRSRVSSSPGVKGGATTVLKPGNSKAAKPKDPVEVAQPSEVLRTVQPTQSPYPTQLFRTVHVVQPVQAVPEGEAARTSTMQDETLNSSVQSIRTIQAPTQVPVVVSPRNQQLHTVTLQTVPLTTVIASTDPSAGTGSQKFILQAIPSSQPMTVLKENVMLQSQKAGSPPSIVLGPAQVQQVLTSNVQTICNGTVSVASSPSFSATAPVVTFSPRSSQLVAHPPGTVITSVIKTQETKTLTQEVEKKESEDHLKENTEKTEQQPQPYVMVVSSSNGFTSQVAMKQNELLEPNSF
Method in brief: as §1

[6] = target: T5, EHF (Homo sapiens, UniProt Q9NZC4 1-300); details: protein: recombinant; tags: N-terminal GST; dsDNA, one strand shown
T5 sequence: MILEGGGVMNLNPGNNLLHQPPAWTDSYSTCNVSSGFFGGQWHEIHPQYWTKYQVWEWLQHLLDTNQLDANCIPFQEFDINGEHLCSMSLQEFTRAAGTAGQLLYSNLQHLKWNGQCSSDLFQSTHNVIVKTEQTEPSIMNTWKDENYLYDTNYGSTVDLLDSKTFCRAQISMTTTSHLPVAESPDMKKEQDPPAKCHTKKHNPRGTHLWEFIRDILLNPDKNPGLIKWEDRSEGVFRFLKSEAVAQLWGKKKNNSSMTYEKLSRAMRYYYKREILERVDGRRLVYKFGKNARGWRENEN
Method in brief: as §1

[7] = target: SPI1 (Homo sapiens, UniProt P17947 1-270); details: protein: recombinant; tags: N-terminal GST; dsDNA, one strand shown
Method in brief: as §1

[8] = target: SPIB (Homo sapiens, UniProt Q01892 1-262); details: protein: recombinant; tags: N-terminal GST; dsDNA, one strand shown
Chain of SPIB (Q01892 whole entry): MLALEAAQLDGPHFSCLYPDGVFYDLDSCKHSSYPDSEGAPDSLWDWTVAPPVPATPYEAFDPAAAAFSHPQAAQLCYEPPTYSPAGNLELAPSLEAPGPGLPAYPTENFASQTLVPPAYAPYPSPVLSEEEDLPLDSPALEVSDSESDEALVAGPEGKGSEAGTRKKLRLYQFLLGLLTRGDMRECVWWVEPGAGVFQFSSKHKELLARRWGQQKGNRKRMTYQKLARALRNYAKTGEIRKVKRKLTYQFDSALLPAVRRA
Method in brief: as §1

[9] = target: T6, ELK3 (Homo sapiens, UniProt P41970 1-407); details: protein: recombinant; tags: N-terminal GST; dsDNA, one strand shown
T6 sequence: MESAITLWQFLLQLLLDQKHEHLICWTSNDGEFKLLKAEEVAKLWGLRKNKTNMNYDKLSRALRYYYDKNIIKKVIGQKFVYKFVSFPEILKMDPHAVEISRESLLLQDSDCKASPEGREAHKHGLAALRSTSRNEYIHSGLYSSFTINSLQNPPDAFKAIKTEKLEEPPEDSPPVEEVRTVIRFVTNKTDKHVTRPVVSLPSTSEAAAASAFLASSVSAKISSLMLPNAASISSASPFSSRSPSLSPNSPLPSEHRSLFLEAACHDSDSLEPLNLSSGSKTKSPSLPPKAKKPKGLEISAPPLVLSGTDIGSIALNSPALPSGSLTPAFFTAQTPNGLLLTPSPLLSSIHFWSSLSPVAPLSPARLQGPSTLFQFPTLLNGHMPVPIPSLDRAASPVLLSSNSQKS
Method in brief: as §1

[10] = target: T7, FEV (Homo sapiens, UniProt Q99581 1-238); details: protein: recombinant; tags: N-terminal GST; dsDNA, one strand shown
T7 sequence: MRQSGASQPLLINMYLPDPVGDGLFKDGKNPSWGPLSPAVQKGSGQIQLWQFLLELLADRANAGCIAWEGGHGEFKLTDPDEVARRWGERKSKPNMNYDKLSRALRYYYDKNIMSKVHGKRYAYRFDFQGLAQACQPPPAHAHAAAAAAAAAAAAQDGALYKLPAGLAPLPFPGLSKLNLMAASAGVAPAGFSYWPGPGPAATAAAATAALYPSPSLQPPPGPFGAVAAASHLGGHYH
Method in brief: as §1

[11] = target: ETV5 (Homo sapiens, UniProt P41161 1-510); details: protein: recombinant; tags: N-terminal GST; dsDNA, one strand shown
Chain of ETV5 (P41161 whole entry): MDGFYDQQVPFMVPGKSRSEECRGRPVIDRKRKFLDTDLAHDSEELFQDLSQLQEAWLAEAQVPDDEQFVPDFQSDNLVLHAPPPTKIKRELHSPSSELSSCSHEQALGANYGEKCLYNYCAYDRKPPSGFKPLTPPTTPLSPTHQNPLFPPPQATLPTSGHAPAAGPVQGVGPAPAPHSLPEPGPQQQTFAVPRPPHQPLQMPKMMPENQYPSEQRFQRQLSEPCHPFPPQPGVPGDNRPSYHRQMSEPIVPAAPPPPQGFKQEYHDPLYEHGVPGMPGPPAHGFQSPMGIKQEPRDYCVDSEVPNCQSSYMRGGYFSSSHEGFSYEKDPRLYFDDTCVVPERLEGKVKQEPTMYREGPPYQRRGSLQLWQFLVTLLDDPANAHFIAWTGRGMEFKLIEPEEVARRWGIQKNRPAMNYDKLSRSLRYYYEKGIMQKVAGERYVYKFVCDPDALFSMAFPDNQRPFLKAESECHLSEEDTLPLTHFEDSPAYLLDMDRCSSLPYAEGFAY
Method in brief: as §1

[12] = target: HSF1 (Homo sapiens, UniProt Q00613 1-529); details: protein: recombinant; tags: N-terminal GST; chain copies: 3; dsDNA, one strand shown
Chain of HSF1 (Q00613 whole entry): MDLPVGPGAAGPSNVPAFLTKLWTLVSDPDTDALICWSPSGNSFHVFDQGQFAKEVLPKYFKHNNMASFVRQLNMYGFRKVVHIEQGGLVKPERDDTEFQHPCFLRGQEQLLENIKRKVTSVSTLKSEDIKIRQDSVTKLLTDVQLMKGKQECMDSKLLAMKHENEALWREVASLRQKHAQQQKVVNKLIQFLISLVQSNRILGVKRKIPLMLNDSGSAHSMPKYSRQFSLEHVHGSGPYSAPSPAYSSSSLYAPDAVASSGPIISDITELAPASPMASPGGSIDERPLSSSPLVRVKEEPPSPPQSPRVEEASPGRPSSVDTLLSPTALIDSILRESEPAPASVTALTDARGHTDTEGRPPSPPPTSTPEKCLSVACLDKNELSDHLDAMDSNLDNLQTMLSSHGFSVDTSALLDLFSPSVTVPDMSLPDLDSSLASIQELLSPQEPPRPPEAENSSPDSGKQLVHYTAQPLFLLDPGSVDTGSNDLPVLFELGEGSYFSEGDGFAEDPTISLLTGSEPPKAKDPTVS
Method in brief: as §1

[13] = target: T8, SPIC (Homo sapiens, UniProt Q8N5J4 1-248); details: protein: recombinant; tags: N-terminal GST; dsDNA, one strand shown
T8 sequence: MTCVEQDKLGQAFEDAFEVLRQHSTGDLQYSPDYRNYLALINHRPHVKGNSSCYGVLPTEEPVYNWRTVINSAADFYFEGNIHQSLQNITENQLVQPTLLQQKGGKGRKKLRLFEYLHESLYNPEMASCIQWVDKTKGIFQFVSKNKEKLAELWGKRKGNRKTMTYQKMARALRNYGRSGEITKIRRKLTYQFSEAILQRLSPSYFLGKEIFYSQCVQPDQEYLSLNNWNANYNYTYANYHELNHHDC
Method in brief: as §1

[14] = target: ELF4 (Homo sapiens, UniProt Q99607 1-663); details: protein: recombinant; tags: N-terminal GST; dsDNA, one strand shown
Chain of ELF4 (Q99607 whole entry): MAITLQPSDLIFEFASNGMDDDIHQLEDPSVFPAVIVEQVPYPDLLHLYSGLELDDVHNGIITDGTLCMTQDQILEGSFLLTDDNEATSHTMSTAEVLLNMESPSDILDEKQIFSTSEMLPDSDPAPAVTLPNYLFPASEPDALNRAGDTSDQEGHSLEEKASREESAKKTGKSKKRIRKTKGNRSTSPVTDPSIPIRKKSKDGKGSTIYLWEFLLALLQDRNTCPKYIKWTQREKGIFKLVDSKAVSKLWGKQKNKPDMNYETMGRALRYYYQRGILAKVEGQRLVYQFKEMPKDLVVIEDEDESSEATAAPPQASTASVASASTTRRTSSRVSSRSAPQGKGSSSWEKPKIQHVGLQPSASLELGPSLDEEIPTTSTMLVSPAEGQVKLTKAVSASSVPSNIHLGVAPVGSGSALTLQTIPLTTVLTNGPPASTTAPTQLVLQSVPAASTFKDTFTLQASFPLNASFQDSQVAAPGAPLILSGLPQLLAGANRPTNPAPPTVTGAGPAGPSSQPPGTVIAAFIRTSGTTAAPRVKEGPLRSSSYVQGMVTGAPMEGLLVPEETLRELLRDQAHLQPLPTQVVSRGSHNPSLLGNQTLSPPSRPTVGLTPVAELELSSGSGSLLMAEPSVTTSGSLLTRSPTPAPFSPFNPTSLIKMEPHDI
Method in brief: as §1

[15] = target: T9, ELK4 (Homo sapiens, UniProt P28324-2 1-405); details: protein: recombinant; tags: N-terminal GST; dsDNA, one strand shown
T9 sequence: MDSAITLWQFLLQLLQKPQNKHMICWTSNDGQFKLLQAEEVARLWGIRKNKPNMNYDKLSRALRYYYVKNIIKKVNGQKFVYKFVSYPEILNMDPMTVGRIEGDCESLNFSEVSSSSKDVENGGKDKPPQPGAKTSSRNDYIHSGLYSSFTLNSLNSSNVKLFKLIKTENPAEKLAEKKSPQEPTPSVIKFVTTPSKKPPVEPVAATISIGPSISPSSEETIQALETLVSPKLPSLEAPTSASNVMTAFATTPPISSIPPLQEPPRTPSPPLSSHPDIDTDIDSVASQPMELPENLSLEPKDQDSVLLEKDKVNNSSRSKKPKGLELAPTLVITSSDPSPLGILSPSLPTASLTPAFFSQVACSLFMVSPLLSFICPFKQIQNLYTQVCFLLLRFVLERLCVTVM
Method in brief: as §1

[16] = target: T10, ETV2 (Homo sapiens, UniProt O00321 1-342); details: protein: recombinant; tags: N-terminal GST; dsDNA, one strand shown
T10 sequence: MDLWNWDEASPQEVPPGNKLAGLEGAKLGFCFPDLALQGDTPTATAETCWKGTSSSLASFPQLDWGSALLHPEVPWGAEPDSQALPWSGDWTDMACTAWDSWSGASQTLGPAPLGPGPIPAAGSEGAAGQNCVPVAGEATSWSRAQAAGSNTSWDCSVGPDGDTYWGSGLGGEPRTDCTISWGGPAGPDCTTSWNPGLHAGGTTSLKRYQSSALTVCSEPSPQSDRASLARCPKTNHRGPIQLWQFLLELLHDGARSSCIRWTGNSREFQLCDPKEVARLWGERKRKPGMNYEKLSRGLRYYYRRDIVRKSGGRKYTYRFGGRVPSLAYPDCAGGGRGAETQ
Method in brief: as §1

[17] = target: T11, ELF3 (Homo sapiens, UniProt P78545 1-371); details: protein: recombinant; tags: N-terminal GST; dsDNA, one strand shown
T11 sequence: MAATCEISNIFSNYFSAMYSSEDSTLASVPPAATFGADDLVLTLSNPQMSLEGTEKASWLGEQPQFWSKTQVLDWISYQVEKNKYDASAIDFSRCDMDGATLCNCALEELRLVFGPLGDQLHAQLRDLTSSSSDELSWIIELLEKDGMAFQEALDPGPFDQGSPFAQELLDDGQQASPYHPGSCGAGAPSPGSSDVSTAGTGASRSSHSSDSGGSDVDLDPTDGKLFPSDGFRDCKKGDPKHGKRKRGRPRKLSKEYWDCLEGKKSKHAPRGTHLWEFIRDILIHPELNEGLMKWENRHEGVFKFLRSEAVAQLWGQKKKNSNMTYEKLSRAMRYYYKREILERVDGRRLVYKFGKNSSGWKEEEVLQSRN
Method in brief: as §1

[18] = target: CRX (Homo sapiens, UniProt O43186 1-299); details: protein: recombinant; tags: N-terminal GST; dsDNA, one strand shown
Chain of CRX (O43186 whole entry): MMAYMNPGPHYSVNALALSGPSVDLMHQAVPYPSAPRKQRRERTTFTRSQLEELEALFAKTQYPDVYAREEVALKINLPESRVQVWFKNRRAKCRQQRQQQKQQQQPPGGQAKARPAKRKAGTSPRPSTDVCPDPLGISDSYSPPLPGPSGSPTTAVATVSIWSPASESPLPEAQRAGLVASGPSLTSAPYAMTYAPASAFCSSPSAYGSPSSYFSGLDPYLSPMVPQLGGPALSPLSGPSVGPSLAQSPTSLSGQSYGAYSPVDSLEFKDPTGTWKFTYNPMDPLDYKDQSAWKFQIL
Method in brief: as §1

[19] = target: ETV1 (Homo sapiens, UniProt P50549 1-477); details: protein: recombinant; tags: N-terminal GST; dsDNA, one strand shown
Chain of ETV1 (P50549 whole entry): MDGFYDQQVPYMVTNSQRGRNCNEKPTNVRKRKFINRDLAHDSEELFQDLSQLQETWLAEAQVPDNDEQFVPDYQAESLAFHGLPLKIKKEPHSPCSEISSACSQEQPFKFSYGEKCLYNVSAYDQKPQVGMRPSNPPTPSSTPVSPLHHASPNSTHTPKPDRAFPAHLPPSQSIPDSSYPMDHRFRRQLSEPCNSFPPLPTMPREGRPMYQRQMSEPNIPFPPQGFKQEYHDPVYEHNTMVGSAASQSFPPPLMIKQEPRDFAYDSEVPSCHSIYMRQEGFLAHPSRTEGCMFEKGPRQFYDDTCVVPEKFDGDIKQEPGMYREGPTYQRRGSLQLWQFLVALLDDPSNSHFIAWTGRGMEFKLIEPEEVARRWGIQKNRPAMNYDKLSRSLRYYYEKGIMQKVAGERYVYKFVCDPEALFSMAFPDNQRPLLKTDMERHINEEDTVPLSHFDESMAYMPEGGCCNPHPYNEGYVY
Method in brief: as §1

With TAAACA the binding signal [1] was 1.19 fold enrichment (6-mer frequency, TF over GST control), the binding signal [2] was 1.2 fold enrichment (6-mer frequency, TF over GST control) and the binding signal [3] was 1.19 fold enrichment (6-mer frequency, TF over GST control). The binding signal [4] was 1.21 fold enrichment (6-mer frequency, TF over GST control), the binding signal [5] was 1.22 fold enrichment (6-mer frequency, TF over GST control) and the binding signal [6] was 1.2 fold enrichment (6-mer frequency, TF over GST control). The binding signal [7] was 1.21 fold enrichment (6-mer frequency, TF over GST control), the binding signal [8] was 1.16 fold enrichment (6-mer frequency, TF over GST control) and the binding signal [9] was 1.23 fold enrichment (6-mer frequency, TF over GST control). The binding signal [10] was 1.18 fold enrichment (6-mer frequency, TF over GST control), the binding signal [11] was 1.24 fold enrichment (6-mer frequency, TF over GST control) and the binding signal [12] was 1.29 fold enrichment (6-mer frequency, TF over GST control). The binding signal [13] was 1.29 fold enrichment (6-mer frequency, TF over GST control), the binding signal [14] was 1.26 fold enrichment (6-mer frequency, TF over GST control) and the binding signal [15] was 1.37 fold enrichment (6-mer frequency, TF over GST control). For the same sequence, the binding signal [16] was 1.22 fold enrichment (6-mer frequency, TF over GST control), the binding signal [17] was 1.28 fold enrichment (6-mer frequency, TF over GST control) and the binding signal [18] was 1.53 fold enrichment (6-mer frequency, TF over GST control). For the same sequence, the binding signal [19] was 1.2 fold enrichment (6-mer frequency, TF over GST control).

Reference: publication PMC7862700, “An all-to-all approach to the identification of sequence-specific readers for epigenetic DNA modifications on cytosine”
